CYP2C19 inhib – blocks human cytochrome P450 2C19 | P33261 | CYP2C19 Supersomes, luciferin-H EGE luminescence, 30 min | inhibition, % at 5 µM | 21% of 96,000 active;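 active = CYP2C19 inhibition above a set limit at 5 µM in the primary screen, cut at about 50% in these data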;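 also: plate controls were negative control wells for no effect and 2.5 mM tranylcypromine positive control for full effect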
Target sequence (P33261 whole entry, looked up): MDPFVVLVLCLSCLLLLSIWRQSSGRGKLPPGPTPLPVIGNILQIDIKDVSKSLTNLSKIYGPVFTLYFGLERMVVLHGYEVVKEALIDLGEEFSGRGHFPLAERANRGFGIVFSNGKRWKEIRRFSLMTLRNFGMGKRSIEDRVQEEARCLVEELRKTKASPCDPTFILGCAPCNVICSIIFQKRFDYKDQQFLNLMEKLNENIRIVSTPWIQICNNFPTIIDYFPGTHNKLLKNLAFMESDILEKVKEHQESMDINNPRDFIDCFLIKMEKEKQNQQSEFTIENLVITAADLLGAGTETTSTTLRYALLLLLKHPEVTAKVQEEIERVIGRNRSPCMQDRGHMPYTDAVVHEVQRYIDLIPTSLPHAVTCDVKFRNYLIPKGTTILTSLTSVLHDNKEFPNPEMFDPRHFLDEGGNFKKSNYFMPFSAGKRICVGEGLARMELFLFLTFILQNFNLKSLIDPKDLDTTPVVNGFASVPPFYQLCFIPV
CYP2C9 activ – CYP2C9 (human) activation; P11712; recombinant CYP2C9, luciferin-H conversion, luminescence; active compounds read high; factor 1 = untreated enzyme, 0 = blocked; activation factor at 5 µM; 1.4% of 96,000 active; AID 1024;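 active = activation factor of 2 or more for CYP2C9 at a 5 µM dose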;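 also: 0 = sulfaphenazole-blocked wells and 1 = vehicle-only wells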
CYP2C9 inhib – human CYP2C9 inhibition. P11712. CYP2C9 Supersomes, luciferin-H conversion, luminescence. inhibition, % at 5 µM. 20% of 96,000 active. AID 777;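 active = blocking of liver enzyme CYP2C9 beyond about 50% at 5 µM, limit read from the data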
Cav3 T inh – inhibitors of human Cav3.2 T-type calcium channel | O95180 | Cav3.2-expressing cells, Fluo-4 calcium fluorescence FDSS; active compounds read low | B-score at 10 µM | 4% of 100,000 active | AID 449739;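 active = single-dose well whose peak fluorescence ratio is a statistical outlier from its plate by either plate-standardised score or position-corrected B-score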
CYP2C19 activ – increases human CYP2C19 enzyme activity; activation factor at 5 µM; 96,000 tested, under 10 active; AID 1025; recombinant CYP2C19, luciferin-H EGE luminescence; active compounds read high; 0 = fully inhibited enzyme, 1 = untreated enzyme;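 active = activation factor of at least 2 at 5 µM in the primary screen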;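 also: 0 = wells with 2.5 mM tranylcypromine and 1 = vehicle-only wells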
An asterisk follows results filed as active; · = no result given. This is a sample that favours compounds with a hit; in the whole collection about 27% have one here.

SMILES | CYP2C19 inhib | CYP2C9 activ | CYP2C9 inhib | Cav3 T inh | CYP2C19 activ
O=C(c1ccccc1)N(Cc1ccco1)C1CCS(=O)(=O)C1 (stereo not drawn) | 14 | 1.1 | -9 | 0.19 | 0.9
O=c1c(/C=N/Nc2ccccc2)c(Sc2nnnn2-c2ccccc2)nc2ccccn12 | 46 | 0.3 | 72* | · | 0.5
O=C(/C=C\Nc1ccccn1)c1ccc(Cl)cc1 | 24 | 1.2 | -24 | 0.34 | 0.8
O=C(Nc1ccccc1)NC1(C(=O)N2CCN(c3ncccn3)CC2)CCCCC1 | 15 | 1.2 | -16 | -0.61 | 0.8
Cc1ccc(C(=O)NCC(C)(C)N2CCOCC2)s1 | 55* | 1 | 2 | -0.061 | 0.4
COC(=O)c1cc2sccc2n1Cc1nc(-c2cccc(Cl)c2)oc1C | 16 | 0.5 | 46 | -0.2 | 0.8
Cc1cccc(N(C(=O)CNC(=O)c2ccco2)C(C(=O)NC2CCCC2)c2cccnc2)c1 (stereo not drawn) | -6 | 1 | -5 | 0.52 | 1.1
CCN(c1ccccc1)S(=O)(=O)c1ccc(OCc2c(C)noc2C)cc1 | 72* | 0.1 | 86* | -4.4* | 0.3
Cc1nc(-c2coc3cc(O)c(C)cc3c2=O)cs1 | 68* | 1 | 4 | -0.0085 | 0.3
COc1ccc(N2CCN(c3nc(NCCc4ccc(OC)c(OC)c4)nc(OC)n3)CC2)cc1 | 82* | 0.2 | 83* | -2 | 0.2
c1cc(-c2nnc3sc(C4CCCCC4)nn23)ccn1 | 88* | 0.8 | 21 | 0.36 | 0.1
O=C(Oc1cccnc1)c1cc(S(=O)(=O)N2CCCCC2)ccc1Cl | 1 | 0.9 | 11 | 0.71 | 1
O=C(CCN1C(=O)C2C3C=CC(C4CC34)C2C1=O)Oc1cccc2cccnc12 (stereo not drawn) | 15 | 1 | -2 | 0.73 | 0.9
Cn1cccc1C(=O)NC(=O)COC(=O)c1ccccc1Sc1ccccc1C#N | 11 | 1.4 | -39 | 0.17 | 0.9
COc1cccc(NC(=O)C2C3C=CC(O3)C2C(=O)NCc2cccnc2)c1 (stereo not drawn) | 12 | 1 | 4 | 0.29 | 0.9
O=C(CSC1=NS(=O)(=O)c2ccccc21)Nc1ccccc1 | 53* | 0.7 | 32 | -1.6 | 0.5
Cc1cc2ncn(CC(O)COC3CCCCC3)c2cc1C (stereo not drawn) | 64* | 0.1 | 86* | -0.49 | 0.4
CC1(C)Cc2noc(N)c2C(C)(C)N1OC(=O)c1scc2c1OCCO2 | 51* | 0.7 | 29 | 1.4 | 0.5
COc1ccc(NC(=O)CSc2nnc(-c3ccccn3)n2Cc2ccco2)cc1OC | 15 | 0.7 | 35 | 1.5 | 0.8
O=C(CSc1nc2ccccc2o1)Nc1ccc(Cl)cc1 | 24 | 0.5 | 50 | 0.27 | 0.8
O=C(C1CCCN(S(=O)(=O)c2cccc3nsnc23)C1)N1CCc2ccccc21 (stereo not drawn) | 52* | 0.3 | 74* | · | 0.5
Cc1ccc(CCNc2ccc3ccccc3c2)cn1 | · | · | · | -1.2 | ·
O=C(NCCN1CCN(C(=O)c2cccs2)CC1)C(=O)Nc1ccc(Br)cc1 | 21 | 0.8 | 25 | -1.3 | 0.8
COc1ccc(Cn2nnnc2C(C(C)C)N2CCN(c3ccccc3OC)CC2)cc1 (stereo not drawn) | 92* | 0 | 97* | · | 0.1
COc1ccc(S(=O)(=O)C(C#N)c2nc3ccccc3nc2N2CCCC(C)C2)cc1 (stereo not drawn) | 86* | 0.1 | 93* | -4.6* | 0.1
SMILES | CYP2C19 inhib | CYP2C9 activ | CYP2C9 inhib | Cav3 T inh | CYP2C19 activ
Cc1cccc(OCc2nnc(N)s2)c1 | 29 | 1 | -2 | -0.012 | 0.7
Cc1ccc([C@@H]2C3COCC=C3C(C#N)=C(N)C2(C#N)C#N)o1 (stereo partly drawn) | 69* | 0.5 | 49 | 0.018 | 0.3
CNc1nc(CCN2C(=O)c3ccccc3C2=O)cs1 | 82* | 0.9 | 7 | · | 0.2
COc1ccc(C2=Nc3ccccc3OC2)cc1 | 70* | 0.4 | 58* | 1.2 | 0.3
CCOc1ccccc1NC=C1C(=O)OC(C)(C)OC1=O | 17 | 2* | -97 | 0.28 | 0.8
CC(=O)Nc1c(O)nc(SCC(=O)Nc2c(C)cccc2C)[nH]c1=O | -8 | 1 | 0 | 0.024 | 1.1
COc1ccc(CNC(=O)C2CC(=O)N(c3ccc(OCC(=O)N4C(C)CCCC4C)cc3)C2)cc1 (stereo not drawn) | 31 | 0.4 | 61* | 0.25 | 0.7
CCCn1nnc(NC(=O)COc2ccc(C3CCCCC3)cc2)n1 | 62* | 0.1 | 89* | -3.3 | 0.4
COc1ccc(CCn2c(N)c(C(=O)NCc3ccco3)c3nc4ccccc4nc32)cc1OC | 77* | 0.4 | 56* | 0.093 | 0.2
COc1ccc(/C=C2\C(=O)NCC(=O)N2Cc2ccccc2)cc1 | 65* | 0.5 | 53* | -1.4 | 0.4
CCCCCc1c2c(cc(O)c1C(=O)O)OC(=O)c1c(cc(OC)cc1C(=O)CCCC)O2 | · | · | · | -3.9* | ·
CC(C)n1nnnc1C(c1ccc(F)cc1)N1CCN(C2CCCC2)CC1 (stereo not drawn) | 2 | 1.1 | -10 | · | 1
O=C(c1cccc(S(=O)(=O)N2CCCCC2)c1)N1CCCCC1 | 22 | 1 | 0 | 0.14 | 0.8
Cc1cc2occ(CC(=O)Nc3nnc(C4CC4)s3)c2cc1C | 12 | 0.9 | 6 | 0.036 | 0.9
O=C1c2ccccc2CCC12N=NCC2c1ccc(Br)cc1 (stereo not drawn) | 99* | 0.5 | 49 | -2 | 0
Cc1ccc(C23CC4CC(CC(C(=O)N5CCOCC5)(C4)C2)C3)cc1 | 76* | 0.4 | 57* | 0.29 | 0.2
O=C(O)c1cccc(Nc2ncnc3ccccc23)c1 | 17 | 1 | 3 | 1.2 | 0.8
CCOc1ccc(NC(=S)N(Cc2ccc(N(C)C)cc2)Cc2ccco2)cc1 | 50 | 0.4 | 63* | -2.5 | 0.5
COC(=O)c1ccc(CSc2nnc(Nc3ccc(OC)cc3)s2)o1 | -6 | 0.9 | 6 | -0.11 | 1.1
O=c1cc(-c2ccccc2)nc2nc(CCc3ccccc3)[nH]n12 | -12 | 0.3 | 72* | -2.8 | 1.1
COc1ccc(S(=O)(=O)Nc2cccc(NC(C)=O)c2)cc1 | 95* | 0.7 | 30 | -0.2 | 0
CCc1nnc(NC(=O)CSc2nnc(C3CCCCC3)n2-c2ccccc2)s1 | 26 | 0.8 | 20 | -2 | 0.7
COc1cc(-c2nnc(SCc3cccnc3)n2C)cc(OC)c1O | 30 | 0.9 | 15 | -0.0084 | 0.7
Cc1ccc2c(c1)C(=O)CC1(CCCC1)O2 | · | · | · | 0.49 | ·
COc1cccc(N2C(=O)C3CCCN3C2c2ccc(Cl)cc2)c1 (stereo not drawn) | 69* | 0.5 | 50* | -1 | 0.3
COc1ccc(CCNC(=O)C2CC3Cn4c(nc5ccccc54)C3N2Cc2ccccc2)cc1 (stereo not drawn) | · | · | · | 0.41 | ·
CNNC(=O)C(C)NC(=O)c1ccc(Br)cc1 (stereo not drawn) | 11 | 1.1 | -13 | 0.041 | 0.9

Bioassay records from PubChem.
